This is part of a sample that, as a whole, favours compounds with a hit. Of some 83,000 tested, about 20% had one in any assay.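 Cells were grown in 96-well plates and exposed to the test compound at a single concentration for 48 hours; results are reported as percent growth, with values below 10 considered active.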 Calls of active or inactive are those of the source.

The results in this text go back to PubChem BioAssay (NCI).

For the experiment, the system named is HCT-116 colon. Nature of the experiment: NCI-60 one-dose screen, 48 h (100 = growth as untreated, 0 = no growth, -100 = all killed). Conditions: 10 µM.
Turning to `CCCn1c(O)c(N=Nc2nc(-c3cc4ccccc4oc3=O)cs2)c2cc(Br)ccc21`, the growth was 101% (inactive). The same measure for `O/N=C(\CSc1nnc(-c2c[nH]c3ccccc23)n1-c1ccccc1)c1ccc(Br)cc1`: -36.3% (active).

On to `CC(=O)Oc1ccccc1C(=O)Oc1ccc(C(=O)/C=C/c2ccncc2)cc1`, for which the growth was -28.5% (active). The result for `CC(=O)C1=C(C)NC(SCC(=O)Nc2ccc(S(=O)(=O)Nc3cc(C)on3)cc2)=NC1c1ccccc1` (stereo not drawn) reads 105% (inactive); that for `COc1cc2c3c(n(CCCn4ccnc4)c(=O)c2cc1OC)-c1nc2c(cc1C3=O)OCO2`, 30.4% (inactive). The result for `O=S(=O)(Nc1ncccn1)c1ccc(-n2c(-c3ccc(Br)cc3)nc(-c3ccccc3)c2-c2ccccc2)cc1` reads 34.5% (inactive).

As to `COc1ccc(-c2cc(C(=O)N=Nc3c(O)[nH]c4ccc(Br)cc34)c3ccccc3n2)cc1`, the growth was 16.9% (inactive).

As to `CCOC(=O)CNC(=O)CN(Cc1ccccc1)C(=O)[C@@]1(C)CCC[C@]2(C)[C@H]3CC4C(C(C)C)=C[C@]3(CC[C@H]21)[C@@H]1C(=O)CCC(=O)[C@H]41`, the growth was 36.5% (inactive). On to `CC1(c2ccccc2)NC(=O)N(CC(=O)Nc2ccc(C(=O)/C=C/C=C/c3ccccc3)cc2)C1=O` (stereo not drawn), for which the growth was 27.1% (inactive). The same measure for `O=c1c2ccccc2nc(COc2ccccc2)n1/N=C/c1ccc(F)cc1`: 75.3% (inactive); for `COc1ccc(-c2cc(-c3cc(C(=O)c4ccccc4)n4ccc(C)cc34)nc(N)c2C#N)cc1`: 58.1% (inactive); for `COc1cc(C2CC(c3ccc(C)cc3)=Nc3c(N)nc(N)nc3N2)ccc1Oc1nc(Nc2ccc(F)cc2)nc(N(C)C)n1` (stereo not drawn): 6.7% (active). The result for `O=C(Nc1cccc(C(F)(F)F)c1)c1cncc(C#Cc2cnc3ccc(N4CCOCC4)nn23)c1` reads 0.369% (active).

Consider `CC(=O)Nc1ccc(-c2cn(-c3cccc(C(=O)Nc4ccc(F)c(C(F)(F)F)c4)c3)nn2)cn1`, for which the growth was 14.7% (inactive).

For the compound `CN(C(=O)c1ccc(C(F)(F)F)cc1C(F)(F)F)c1sc2c(c1C#N)CCC(=O)C2`, the growth is 25.2% (inactive). For `C#CCNC(=O)CCC(=O)OC[C@]12CC[C@@H](C(=C)C)[C@@H]1C1CC[C@@H]3[C@@]4(C)CCCNC(C)(C)[C@@H]4CC[C@@]3(C)[C@]1(C)CC2` (stereo partly drawn), the growth is -60.3% (active). The result for `COc1ccc2[nH]cc(/C=N/Nc3ccc(Br)cn3)c2c1` reads 8.63% (active); that for `[2H]C([2H])([2H])Oc1ccc2ncc(C#Cc3cncc(C(=O)Nc4ccc(CN5CCN(C)CC5)c(C(F)(F)F)c4)c3)n2n1`, -29.5% (active). The same measure for `COc1ccc(CN2[C@H](C(=O)NCc3ccc(C(=O)NO)cc3)Cc3c([nH]c4ccccc34)[C@H]2C2CC2)cc1`: 23% (inactive); for `O=c1cc(-c2ccccc2)oc2cc(OCCCCNCc3ccccc3)cc(O)c12`: -73.7% (active).

Consider `O=c1[nH]c2ccccc2cc1CSc1ccc(Nc2nccc(-c3ccc(C(F)(F)F)cc3)n2)cc1`, for which the growth was 6.96% (active). Turning to `CN(C)c1ccc(/C=C/c2nc3ccccc3c(=O)n2CC(=O)Nc2ccccc2)cc1`, the growth is 31.1% (inactive).

Take `Cc1ccc(-c2nc(Nc3ccc(C)c(S(N)(=O)=O)c3)c3ccccc3n2)cc1`: the growth is 29.5% (inactive).
